GALR2 agonist = activates the human galanin receptor 2; O43603; GALR2-expressing cells, agonist activation read-out; activation, % (concentration not given with the values); 140,000 tested, 0.48% active; in the data active = activation above about 5%, passing the limit was not always enough;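 note: 0% = vehicle buffer wells and 100% = reference agonist at full effect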
Target sequence (O43603 whole entry, looked up): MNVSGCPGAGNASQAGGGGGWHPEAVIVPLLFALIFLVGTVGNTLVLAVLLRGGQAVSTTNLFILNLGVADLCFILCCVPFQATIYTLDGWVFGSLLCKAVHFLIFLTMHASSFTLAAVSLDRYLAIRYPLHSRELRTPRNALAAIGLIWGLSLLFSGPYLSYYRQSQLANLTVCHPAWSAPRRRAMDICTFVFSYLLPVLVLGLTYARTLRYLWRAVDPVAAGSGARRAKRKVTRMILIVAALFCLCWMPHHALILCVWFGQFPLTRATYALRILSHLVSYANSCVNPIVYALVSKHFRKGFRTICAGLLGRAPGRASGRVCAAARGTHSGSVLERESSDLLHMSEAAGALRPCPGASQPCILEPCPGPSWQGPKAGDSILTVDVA
GALR2 blocker = GALR2 (human) receptor antagonism; O43603; GALR2-expressing cells, antagonist mode; inhibition, % at 4 µM; 140,000 tested, 0.39% active; AID 828; in the data active = inhibition above about 27%;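 note: cells stimulated with galanin 1-16 at roughly its EC80; 0% = agonist challenge control and 100% = basal control without agonist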
Phagocyt inh = macrophage phagocytosis inhibition; AID 1029; 110,000 tested, 0.07% active; J774A.1 macrophage IgG-bead phagocytosis, imaging; inhibition, % at 5 µM;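 active = inhibition above the mean of the plate negative controls plus 5 SD, cut at about 13% in these data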;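 note: phagocytic index as fraction of beads internalized from green versus red external bead signal; plate controls were DMSO negative control for no effect and cytochalasin-D positive control for full effect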
S1P2 agonist = S1P2 (human) receptor agonism | O95136 | S1P2-expressing cell line, agonist reporter read-out | activation, % at 4.5 µM | 97,000 tested, 0.46% active | AID 729; in the data active = activation above about 16%;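 note: 0% = vehicle low control and 100% = maximal reference agonist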
S1P2 antag = blocks the human S1P2 receptor | cell-based S1P2 antagonist assay, inhibition at 5 uM | 97,000 tested, 0.21% active | inhibition, % at 5 µM | O95136; in the data active = inhibition above about 45%;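 note: CRE beta-lactamase reporter cells expressing human S1P2 stimulated with S1P; 0% = agonist at EC80 alone and 100% = agonist plus reference antagonist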
GALR2 ag confirm = GALR2 (human) agonism confirmed; shares compounds with GALR2 agonist; GALR2-expressing cells, agonist activation; activation, % at 5.6 µM; 460 tested, 10% active; AID 864; in the data active = activation above about 8.4%;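 note: 0% = buffer-only vehicle wells and 100% = full reference agonist response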
BLA activ ctr = counter-screen for GALR2 agonists: beta-lactamase reporter activators | shares compounds with GALR2 agonist | activation, % at 5.6 µM | AID 865 | 460 tested, 10% active | CHO NFAT-bla reporter, beta-lactamase FRET activation;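 active = activation above the screen-wide mean activation plus 3 SD, cut at about 8% in these data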;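 note: 0% = DMSO with PBS wells and 100% = thapsigargin positive control wells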
Numbers without * were called inactive; / = not tested or not shown; [ ] = remark or other dose. Sampled rows, rich in hits. Any-hit rate of the full collection: about 1.3%.

SMILES	GALR2 agonist	GALR2 blocker	Phagocyt inh	S1P2 agonist	S1P2 antag	others
c1ccc2[nH]c(CSc3ncnc4c3oc3ccccc34)nc2c1	0.7	4.4	/	31.6*	-28.0
C/C(Cc1ccccc1)=N\NC(=O)CNC(=O)c1ccc(C(C)(C)C)cc1	-1.2	1.5	-12.2	/	/
Cc1ccc(Nc2cnn(C34CC5CC(CC(CC(=O)O)(C5)C3)C4)c(=O)c2Cl)cc1	11.1	-7.8	/	-2.4	-0.5	GALR2 ag confirm=-1.0;BLA activ ctr=-2.0
Cn1c(SC2=CS(=O)(=O)c3ccccc32)nc2ccccc21	-0.9	23.5	/	-8.4	61.9*
CCC(=O)Nc1ccc2c(c1)nc(CN1CCN(C(C)=O)CC1)n2C	-0.4	-9.0	0.1	-0.8	8.6
CC1=CC(C)(C)N(C(=O)CSc2nnc(C)s2)c2ccc(C)cc21	-0.7	1.9	/	-1.6	-9.7
COc1cc(-c2nnc(COC(=O)CSc3cc(C)c4ccccc4n3)o2)cc(OC)c1OC	-0.9	3.9	-0.8	0.0	-17.2
O=C(NNS(=O)(=O)c1ccc(Cl)cc1)c1ccc(S(=O)(=O)N2CCCCC2)cc1	0.2	5.1	-10.7	/	/
CCCNC(=O)c1c(N)n(-c2ccc3c(c2)OCO3)c2nc3ccccc3nc12	0.4	-2.2	-0.6	-0.5	13.6
Cc1cc2c(cc1C)C(c1ccccc1Br)CC(=O)N2 (configuration not stated)	20.5*	-10.0	0.9	/	/	GALR2 ag confirm=-0.4;BLA activ ctr=-3.2
O=C(Nc1ccncc1)c1ccc2c(c1)C(=O)N(C1CCCCC1)C2=O	35.7*	-3.5	0.2	-3.6	-4.6	GALR2 ag confirm=-0.8;BLA activ ctr=-2.6
CCN(CC)CCCNc1cc2n(c(=O)n1)CCc1cc(OC)c(OC)cc1-2	-5.6	6.7	1.1	-5.4	-6.7
COc1ccc(C2c3c(oc4ccc(Cl)cc4c3=O)C(=O)N2Cc2ccco2)cc1OC (configuration not stated)	21.1*	11.8	-0.9	/	/	GALR2 ag confirm=7.3;BLA activ ctr=4.8
Cc1c(Cl)cccc1NC(=S)N1CCC(C(N)=O)(N2CCCCC2)CC1	-1.2	-14.2	-3.3	/	/
COc1cc2c(cc1OC)-c1cc(N3CCCCCC3)nc(=O)n1CC2	0.1	-6.3	-1.1	36.0*	-26.0
CC1=CC(C)(C)N(C(=O)CSc2nnc(N)s2)c2cc(C)c(C)cc21	42.7*	-9.6	/	0.4	-14.2	GALR2 ag confirm=-0.5;BLA activ ctr=-0.6
CN(C)c1ccc(/C=C2\SC(=O)N(CC(O)Cn3c4ccccc4c4ccccc43)C2=O)cc1 (configuration not stated)	-1.1	-4.7	-9.5	/	/
O=[N+]([O-])c1cccc(-c2nc(-c3ccncc3)no2)c1	-1.1	-0.1	/	35.6*	4.3
CCCCn1nc(NC(=O)c2cccs2)c2cc3cc(OC)ccc3nc21	6.8*	1.4	-0.2	11.7	34.5
COc1ccccc1-c1cc(C(F)(F)F)nc(S(=O)(=O)CCCC(=O)N2CCOCC2)n1	10.6	3.9	-0.2	-3.2	-49.4	GALR2 ag confirm=0.9;BLA activ ctr=7.1
CC(=O)NCN1CCN(CNC(C)=O)CC1	11.1	5.7	-0.3	-3.9	12.8	GALR2 ag confirm=-0.3;BLA activ ctr=-2.0
CN(C)c1ccc(/C=C2/SC(=O)N(CCN=C3NS(=O)(=O)c4ccccc43)C2=O)cc1	12.7*	7.7	-14.1	/	/	GALR2 ag confirm=5.0;BLA activ ctr=-1.8
CC(=O)Nc1ccc2[nH]c(C)c(CC=C(Cl)Cl)c(=O)c2c1	14.2*	7.0	-1.3	-1.6	-16.7	GALR2 ag confirm=-1.4;BLA activ ctr=-3.5
Cc1ccsc1/C=N/NC(=O)Cn1cnc2ccccc21	-0.7	4.8	-3.2	/	/
COc1ccccc1NC(=S)Nc1ccccn1	44.2*	7.0	-10.6	/	/	GALR2 ag confirm=-0.8;BLA activ ctr=-2.2
SMILES	GALR2 agonist	GALR2 blocker	Phagocyt inh	S1P2 agonist	S1P2 antag	others
CCOC(=O)Cc1csc(NC(=O)CSc2ncnc3c2cnn3-c2ccc(OC)cc2)n1	11.8*	1.6	3.3	-5.3	-0.9	GALR2 ag confirm=-0.1;BLA activ ctr=-1.5
Nc1c(C(=O)NCCc2ccc(Cl)cc2)sc2ccc(S(=O)(=O)N3CCCCC3)cc12	-1.2	-14.0	/	/	/
O=C(Nc1ccccc1)N1CCc2ccccc21	-2.5	14.5	/	-3.8	-5.9
CC(C)(C)C(=O)NC(=S)Nc1cc(C(F)(F)F)ccc1N1CCOCC1	8.3	0.1	-0.3	3.0	-46.9	GALR2 ag confirm=0.4;BLA activ ctr=3.5
CN1CCN(NC(=O)c2cccc(Br)c2)CC1	-0.7	-2.6	-3.3	/	/
COC(=O)c1c(C)[nH]c(C(=O)/C=C/c2ccccc2)c1C	6.2*	6.9	-7.1	/	/
CC1CN(CC(=O)c2c(N)n(Cc3ccccc3)c(=O)n(C)c2=O)CC(C)O1 (configuration not stated)	44.1*	-3.4	-2.1	-6.7	0.6	GALR2 ag confirm=-0.4;BLA activ ctr=-2.1
CC1CCN(c2ccccc2NC(=S)NC(=O)c2ccc(-c3cccc([N+](=O)[O-])c3)o2)CC1	20.9*	8.1	0.4	-2.5	8.9	GALR2 ag confirm=-0.7;BLA activ ctr=-0.8
O=C(CSc1nnnn1-c1cccc(Cl)c1)Nc1ccc2c(c1)CCC2	8.8*	-3.2	-0.7	/	/	GALR2 ag confirm=5.8;BLA activ ctr=5.6
COc1cc2c(cc1OC)-c1cc(N3CCCc4ccccc43)nc(=O)n1CC2	0.1	-1.8	3.2	40.8*	-47.8
COc1ccc(C2CC(c3cccs3)=NN2c2ccc(C=O)cc2)cc1 (configuration not stated)	28.6*	6.4	5.4	/	/	GALR2 ag confirm=14.7*;BLA activ ctr=31.6*
CCN1CCN(Cc2cc(=O)oc3cc(C)cc(C)c23)CC1	-0.1	3.6	-1.0	-4.1	-5.5
Cc1cc(C)n(CC(O)CN2c3ccccc3Sc3ccccc32)n1 (configuration not stated)	-0.9	-12.9	-0.8	2.0	3.3
COc1ccc(C2CC(c3ccccc3)=NN2c2ccc(/C=N/NC(=O)c3ccncc3)cc2)cc1 (configuration not stated)	16.7*	24.2	/	8.5	22.0	GALR2 ag confirm=2.2;BLA activ ctr=1.1
CCCN1C(=O)/C(=C/c2ccc(C)o2)SC1=Nc1ccc(OC)cc1	-1.7	-8.9	/	-10.2	3.4
CCCn1c(=NC(=O)c2ccco2)c(C(=O)OCC)cc2c(=O)n3ccccc3nc21	2.3	-3.1	-0.2	6.9	-50.7
C#CCSc1nc(-c2ccccc2)cc(C(F)(F)F)c1C#N	-0.8	6.1	-0.3	-1.7	-3.5
CC(C)n1c(=NC(=O)c2ccco2)c(C#N)cc2c(=O)n3ccccc3cc21	6.3*	0.1	/	/	/
COc1cc2nc(SCc3ccc(Cl)cc3Cl)n(Cc3cccs3)c(=N)c2cc1OC	-1.9	-12.3	/	-6.0	16.2
Cc1cc(F)c(F)c(C(=O)N2CCN(C)CC2)c1Cl	-2.0	-2.8	1.5	-3.1	-9.0
COc1cccc(N2C(=O)C3C(C2=O)C2C=CC3C23CC3)c1 (configuration not stated)	-3.1	-0.2	0.0	-2.1	-0.3
Cc1cccc2cc3c(NC(=O)c4ccccn4)nn(C)c3nc12	8.4	16.2	1.2	13.9	-6.3	GALR2 ag confirm=3.3;BLA activ ctr=6.9
COc1ccc(/C=N/Nc2snc(SC)c2C#N)cc1OC	5.1*	17.6	-3.2	-5.8	-12.4
N#C/C(=C/c1ccc(N2CCCCCC2)o1)c1ccc(Cl)cc1	0.1	26.6	-0.6	-5.0	48.8*
COc1ccc(-c2nc(-c3ccncc3)no2)cc1OC	-0.6	-6.4	-0.5	/	/
